Measurements reported in PubChem BioAssay (NCATS).
Values joined by “and” are separate entries in the source; they are usually repeats but may differ in a detail not shown here. Equal values may be shown once. Results filed as inconclusive are left out. Where a call stands in place of a potency, no number is given. Unmarked numbers belong to inactive results. Active and inactive are the calls of the source. The call rests on the fitted dose curve; in most records, active means well fitted inhibition curve with a large enough effect; inconclusive means small, poorly fitted or top-dose-only effect; inactive means flat fitted curve, though single readings scatter.

Experiments:
[1] = qHTS profiling for inhibitors of Plasmodium falciparum proliferation (AID 504749); further: nearly all actives have a fitted effect of over 60% in size; settings: P. falciparum in erythrocytes, SYBR Green DNA, 72 h
Outline: (§1)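 P. falciparum-infected erythrocytes (0.3% parasitemia, 2.5% hematocrit) incubated with compound 72 h at 37 C, 5% CO2. Parasite DNA detected by SYBR Green after lysis, overnight at room temperature; normalised to 0.29 uM artemisinin and DMSO.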

[2] = tested on: 3D7; assay: as above; settings: P. falciparum in erythrocytes, SYBR Green DNA, 72 h; series mostly up to 28.7 µM
Outline: as §1

[3] = tested on: 7G8; assay: as above; settings: P. falciparum in erythrocytes, SYBR Green DNA, 72 h; series mostly up to 28.7 µM
Outline: as §1

[4] = tested on: AA1029; assay: as above; settings: P. falciparum in erythrocytes, SYBR Green DNA, 72 h; series mostly up to 28.7 µM
Outline: as §1

[5] = tested on: AS120; assay: as above; settings: P. falciparum in erythrocytes, SYBR Green DNA, 72 h; series mostly up to 28.7 µM
Outline: as §1

[6] = tested on: ATS189; assay: as above; settings: P. falciparum in erythrocytes, SYBR Green DNA, 72 h; series mostly up to 28.7 µM
Outline: as §1

[7] = tested on: ATS95; assay: as above; settings: P. falciparum in erythrocytes, SYBR Green DNA, 72 h; series mostly up to 28.7 µM
Outline: as §1

[8] = tested on: C2A; assay: as above; settings: P. falciparum in erythrocytes, SYBR Green DNA, 72 h; series mostly up to 28.7 µM
Outline: as §1

[9] = tested on: CP185; assay: as above; settings: P. falciparum in erythrocytes, SYBR Green DNA, 72 h; series mostly up to 28.7 µM
Outline: as §1

[10] = at 28.7 µM (top of the series), parasite line A
[11] = at 28.7 µM (top of the series), parasite line B
[12] = at 12.8 µM (top of the series), parasite line A
[13] = at 12.8 µM (top of the series), parasite line B
Potency means the concentration at half of the fitted maximal effect.

Row | Structure (SMILES) | activity, negative = inhibition [1, 10] | activity, negative = inhibition [1, 11] | Potency [2] | Potency [3] | Potency [4] | Potency [5] | Potency [6] | Potency [7] | Potency [8] | Potency [9] | activity, negative = inhibition [1, 12] | activity, negative = inhibition [1, 13] | Potency ([1]; parasite line A) | Potency ([1]; parasite line B)
1 | CC(C)(C)C(=O)NCCCC(=O)O | 13.3% | -4.47% | inactive | inactive | inactive | inactive | inactive | inactive | inactive | inactive | – | – | – | –
2 | C=Cc1c(C)c2cc3[nH]c(cc4nc(cc5nc(cc1[nH]2)C(C)=C5CCC(=O)O)C(CCC(=O)O)=C4C)c(C)c3C=C | -6.02% | 6.67% | inactive | inactive | inactive | inactive | inactive | inactive | inactive | inactive | – | – | – | –
3 | Nc1nc2c(ncn2CCC(CO)CO)c(=O)[nH]1 | 3.65% | -4.23% | inactive | inactive | inactive | inactive | inactive | inactive | inactive | inactive | – | – | – | –
4 | O=C1NC(=O)[C@@]2(CCOc3ccc(F)cc32)N1 | 7.16% | 9.22% | inactive | inactive | inactive | inactive | inactive | inactive | inactive | inactive | – | – | – | –
5 | CCCCC(CC)COC(=O)c1ccccc1O (stereo not given) | 5.45% | -0.719% | inactive | inactive | inactive | inactive | inactive | inactive | inactive | inactive | – | – | – | –
6 | Nc1ccc(S(=O)(=O)Nc2ccccc2)cc1 | -9.52% | 11.6% | inactive | inactive | inactive | inactive | inactive | inactive | inactive | inactive | – | – | – | –
7 | Nc1ccc(S(=O)(=O)Nc2nccs2)cc1 | 1.04% | -2.23% | inactive | inactive | inactive | inactive | inactive | inactive | inactive | inactive | – | – | – | –
8 | COc1ccc(S(=O)(=O)Nc2nnc(CC(C)C)s2)cc1 | 3.77% and -5.99% | 15.9% and -5.44% | inactive | inactive | inactive | inactive | inactive | inactive | inactive | inactive | – | – | – | –
9 | CCCCN(CCCC)CCCOC(=O)c1ccc(N)cc1 | – | – | inactive | inactive | inactive | inactive | inactive | inactive | inactive | inactive | -10.5% | 3.88% | – | –
10 | CC1(C)CO[C@@H](CC(=O)O)CN1 | 1.48% | 5.08% | inactive | inactive | inactive | inactive | inactive | inactive | inactive | inactive | – | – | – | –
11 | NCC(=O)CCC(=O)O | 2.38% | -2.04% | inactive | inactive | inactive | inactive | inactive | inactive | inactive | inactive | – | – | – | –
12 | CCCn1cnc2c1c(=O)n(CCCCC(C)=O)c(=O)n2C | -5.61% | -0.0808% | inactive | 11.2 µM (active) | inactive | inactive | inactive | inactive | inactive | inactive | – | – | – | –
13 | CCN(CC)CCNC(=O)c1cc(Cl)c(N)cc1OC | 11.7% | -3.16% | inactive | inactive | inactive | inactive | inactive | inactive | inactive | inactive | – | – | – | –
14 | CCCCN1CCCC[C@H]1C(=O)Nc1c(C)cccc1C | 5.7% | 17.3% | inactive | inactive | inactive | inactive | – | – | inactive | inactive | – | – | – | –
15 | COc1cc(C)c(Cc2cnc(N)nc2N)cc1OC | – | – | 11.2 µM (active) | inactive | inactive | inactive | inactive | inactive | inactive | inactive | – | – | 4.47 µM (active) | 11.2 µM (active)
16 | CC(O)COc1ccccc1 (stereo not given) | 5.76% | 0.212% | inactive | inactive | inactive | inactive | inactive | inactive | inactive | inactive | – | – | – | –
17 | CC(=O)Nc1ccc(/C=N/NC(N)=S)cc1 | 9.12% and 9.39% | 6.45% and 8.83% | inactive | inactive | inactive | inactive | inactive | inactive | inactive | inactive | – | – | – | –
18 | Cc1cc2c(cc1S(N)(=O)=O)S(=O)(=O)CCC2 | – | – | inactive | inactive | inactive | inactive | inactive | – | inactive | inactive | -1.89% | 2.51% | – | –
19 | CNCCCC1c2ccccc2C=Cc2ccccc21 | – | – | inactive | 5.62 µM (active) | – | inactive | inactive | – | inactive | inactive | 3.94% | -1.98% | – | –
20 | CCCOC(=O)c1ccccc1 | -2.05% | 2.76% | inactive | inactive | inactive | inactive | inactive | inactive | inactive | inactive | – | – | – | –
